The values that follow come from PubChem BioAssay (NCI).

Common to all, as to assay: NCI-60 one-dose screen, 48 h (100 = growth as untreated, 0 = no growth, -100 = all killed)
Settings in all cases: 10 µM unless noted

Assay [1] deals with T-47D breast.
The test system of assay [2] is BT-549 breast.
For assay [3], the system named is MDA-MB-435 melanoma.
Assay [4] deals with SW-620 colon.
In assay [5] the test system is MCF7 breast.
Assay [6] deals with HCT-116 colon.
Assay [7] relates to HCC-2998 colon.
The subject of assay [8] is KM12 colon.

The panel holds about 83,000 compounds, 20% with a hit somewhere; the sample as a whole holds those more often.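 In brief: 96-well plates, 48 h treatment, single concentration, percent growth endpoint.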 Unmarked numbers belong to inactive results. The source made the active and inactive calls. How the source made its calls: active means growth percent below 10; inactive means the rest.

Turning to `COC(=O)C(CC(=O)c1ccc(-c2ccccc2)cc1)c1ccccc1` (configuration not stated), the growth is 51.9% in assay [1]; 71.2% in assay [2]; 5.69% (active) in assay [3]; 26.9% in assay [4]; 16.2% in assay [5]; 23.5% in assay [6]. Further, the growth in assay [7] was 96.5%; in assay [8], 55.6%.

For the molecule `Cc1cc(C)c(S(=O)(=O)N2CCN(c3cc4c(cc3F)c(=O)c(C(=O)O)cn4C3CC3)CC2)c(C)c1`, the growth in assay [1] is 62.9%; in assay [2], 77.3%; in assay [3], 76.1%; in assay [4], 79.8%; in assay [5] it was 54%; in assay [6], 32.2%. The growth in assay [7] is 47.7%; in assay [8] it was 60.7%.

For the molecule `COc1cc(OC)c(C(=O)/C=C/c2cccc(C(F)(F)F)c2)c(OC)c1`, the growth in assay [1] is 16.4%; in assay [2] it was -2.51% (active); in assay [3], 16.2%; in assay [4] it was 0.796% (active); in assay [5], 17%; in assay [6] it was 2.79% (active). In addition, the growth in assay [7] was 29.1%; in assay [8] it was 11%.

In the case of `COC1=CC(c2ccc[nH]2)=N/C1=C\c1[nH]c(C)c(CCCn2cc(CCCCCCCCC[C@@H]3Cc4cc(O)ccc4C4CC[C@]5(C)[C@@H](O)CC[C@H]5C43)nn2)c1C` (some centres not stated), the growth in assay [1] is 38.4%; in assay [2] it was 67.6%; in assay [3], 72.4%; in assay [4], 44.8%; in assay [5], 16.4%; in assay [6] it was 37.3%. For the same molecule, the results for the growth in assay [7] and in assay [8] were 36.4% and 16.2%, respectively.

As for `O=C(c1ccccc1)C(Cl)C(Cl)c1ccccc1` (configuration not stated), the growth is -1.59% (active) in assay [1]; 96.5% in assay [2]; 33.7% in assay [3]; -41.3% (active) in assay [4]; 9.18% (active) in assay [5]; 7.77% (active) in assay [6]. Besides, the growth is 98.1% in assay [7] and 81.3% in assay [8].

Consider `COc1ccc(-c2nc3sccn3c2-c2ccnc(NCCNS(=O)(=O)c3ccc(C(F)(F)F)cc3)n2)cc1`, for which the growth in assay [1] was -11.8% (active); in assay [2], 2.22% (active); in assay [3] it was 2.65% (active); in assay [4] it was 33.7%; in assay [5], 8.53% (active); in assay [6], 10%. The results for the growth in assay [7] and in assay [8] were 23.7% and 4.4% (active), respectively.

Regarding `O=P([O-])(O)OP(=O)([O-])O.[NH-][C@H]1CCCC[C@@H]1[NH-].[OH-].[OH-].[Pt+4]`, the growth in assay [1] is 114%; in assay [2] it was 117%; in assay [3], 99.3%; in assay [4], 105%; in assay [5], 96.7%; in assay [6], 101%. Moreover, the growth in assay [7] is 98.8%; in assay [8], 104%.

With `COc1cc(Br)c(OC)cc1Br`, the growth was 82% in assay [1]; 97.7% in assay [2]; 105% in assay [3]; 94.7% in assay [4]; 63.1% in assay [5]; 91.5% in assay [6]. In addition, the growth in assay [7] is 99.6%; in assay [8], 76.3%.

Take `Cc1nc2sccn2c1-c1csc(Nc2ccccc2Cl)n1`: the growth is 41% in assay [1]; 40.6% in assay [2]; 2.78% (active) in assay [3]; 33.1% in assay [4]; 33.9% in assay [5]; 27.8% in assay [6]. Further, the growth in assay [7] was 63.8%; in assay [8] it was 29.6%.

With `COc1cc(NC(=O)CSc2nc3ccc(C)cc3c(=O)n2-c2ccccc2)cc(OC)c1OC`, the growth in assay [1] is 81.7%; in assay [2], 79.8%; in assay [3], 47.5%; in assay [4], 87.6%; in assay [5], 91.1%; in assay [6], 87%. Further, the figures for the growth in assay [7] and in assay [8] were 97.5% and 75.1%, respectively.

Turning to `COc1ccc(C2CC(c3cccs3)=NN2c2ccc(S(=O)(=O)NC(=O)NCc3cccc(OC)c3)cc2)cc1` (configuration not stated), the growth in assay [1] was 85.7%; in assay [2], 116%; in assay [3], 52.3%; in assay [4] it was 107%; in assay [5], 99%; in assay [6], 98.8%. The growth in assay [7] is 111%; in assay [8], 98.5%.

`Cc1cnc(NC(=O)C(Cc2ccccc2)NC(=O)c2ccccc2)s1` (configuration not stated): the growth in assay [1] is 87.3%; in assay [2], 88.4%; in assay [3], 13.2%; in assay [4], 80.3%; in assay [5] it was 46.2%; in assay [6], 49.7%. The growth in assay [7] is 73.3%; in assay [8], 60.2%.

For `COc1cccc(NC(=O)c2sc3nc4c(cc3c2N)CCCC4)c1`, the growth in assay [1] was 41.5%; in assay [2] it was 66.7%; in assay [3], -40.2% (active); in assay [4], 32.1%; in assay [5] it was 13.2%; in assay [6], 20.7%. For the same molecule, the growth in assay [7] is 24.4%; in assay [8], 23.1%.

Consider `O=C(Nc1ccc(Cl)cc1)c1cc(-c2ccc(F)cc2)c2sc(=O)[nH]c2n1`, for which the growth in assay [1] was 3.75% (active); in assay [2], -13.1% (active); in assay [3], 8.39% (active); in assay [4], 14.5%; in assay [5], 4.61% (active); in assay [6], 3.3% (active). Moreover, the growth in assay [7] was 22%; in assay [8], 6.83% (active).
